MITF inh: blocks human microphthalmia-associated transcription factor; AID 1259374; AlphaScreen MITF homodimerization, bead proximity signal; 0.91% of 650,000 active; inhibition, % at 2.6 µM; in the data active means inhibition above about 50%;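 further: 0% = vehicle wells with protein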
TEAD-YAP inh: TEAD-YAP interaction inhibition | HEK-TIYL cells, TEAD-Gal4/YAP UAS-luciferase luminescence | inhibition, % at 9.12 µM | 1.4% of 640,000 active | AID 1259422; in the data active means inhibition above about 32%;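 further: 0% = median of test compound wells and 100% = reference inhibitor wells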
FBW7 act: activators of human E3 ligase FBW7 | AlphaScreen FBW7–phospho-cyclin E peptide binding, activator screen | normalized activity (activation), % at 26.1 µM | 0.13% of 650,000 active | AID 1259310; in the data active means normalized activity above about 1.9%;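 further: purified mutant Fbw7 with reduced substrate affinity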
GPR151 activ: activators of human GPR151; PathHunter beta-arrestin GPR151 cells, luminescence; 1% of 650,000 active; activation, % at 11.2 µM; Q8TDV0; AID 1508602; in the data active means activation above about 4.9%;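 further: 0% = median of compound wells and 100% = cells with positive control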
Target sequence (Q8TDV0 whole entry, looked up): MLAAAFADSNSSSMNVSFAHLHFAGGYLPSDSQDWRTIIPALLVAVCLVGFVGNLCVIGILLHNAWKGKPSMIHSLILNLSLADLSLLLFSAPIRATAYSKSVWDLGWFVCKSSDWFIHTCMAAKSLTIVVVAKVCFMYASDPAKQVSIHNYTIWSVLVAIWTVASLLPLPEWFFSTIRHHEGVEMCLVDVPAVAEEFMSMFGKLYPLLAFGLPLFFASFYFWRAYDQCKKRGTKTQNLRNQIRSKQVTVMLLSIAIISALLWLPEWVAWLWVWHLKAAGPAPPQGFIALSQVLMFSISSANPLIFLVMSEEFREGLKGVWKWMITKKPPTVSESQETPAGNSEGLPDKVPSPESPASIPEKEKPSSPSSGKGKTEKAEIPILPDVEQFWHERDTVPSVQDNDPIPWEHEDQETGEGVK
* = called active by the depositor. Only some compounds are listed: those with a hit (about 3.5% of all), similar ones and a draw of the others.

SMILES | MITF inh | TEAD-YAP inh | FBW7 act | GPR151 activ
Oc1c(Cl)cc(CN2CCN(c3cccc(C(F)(F)F)c3)CC2)c2cccnc12 | 38 | 70* | 0 | -1
CC(C)c1ccc(C2NN=C(c3ccccc3)S2)cc1 (configuration not stated) | -6 | 70* | 1 | -7
CCOC(=O)C(CC(C)C)N(Cc1ccccc1F)S(=O)(=O)c1ccc(Br)cc1 (configuration not stated) | -11 | 8 | 0 | 2
O=C1/C(=C/c2ccncc2)CCC/C1=C\c1ccncc1 | -2 | 59* | 0 | 0
O=C(Nc1ccc(-c2cn[nH]c2)cc1OCCN1CCCC1)OCc1ccccc1 | 3 | -2 | 0 | -1
O=C(Nc1noc2ccccc12)c1ccccc1 | -10 | 51* | 0 | -8
COc1cccc(C2C(C(=O)OCCc3ccccc3)=C(C)NC3=C2C(=O)CC(C)(C)C3)c1 (configuration not stated) | 6 | -4 | 0 | 0
COc1ccc2c(c1OC)C(=O)OC2Nc1ccccc1O (configuration not stated) | 14 | -2 | 0 | 0
CCN(C(=O)CCl)c1nc(-c2ccc(Cl)cc2)cs1 | 5 | -26 | 0 | 1
CC(=O)N(Cc1ccco1)c1nc(-c2ccc(Cl)cc2)cs1 | -9 | -6 | 0 | -1
COc1cc(C(=O)Nc2ccc(N3CCCC3)c(Cl)c2)cc(OC)c1OC | 25 | 42* | 0 | -1
CN1CCN(CCCOc2ccc(Cc3ccccc3)cc2)CC1 | -4 | 4 | 0 | 0
CC(=O)CC1OC(=O)C(Br)=C1NCc1ccccc1 (configuration not stated) | 11 | 1 | 0 | -1
COc1ccc(C(NC(=O)Cc2ccccc2)c2ccc3cccnc3c2O)cc1OC (configuration not stated) | 24 | 90* | -2 | 1
Nc1c(C(=O)Nc2ccc(F)cc2)nnn1Cc1cccc(Cl)c1 | 11 | 33* | 0 | 1
COc1ccccc1/C=C1/NC(=O)N(c2cccc(Cl)c2)C1=O | 18 | -6 | 0 | -1
CCOc1ccc(NC(=O)CSc2nc3ccc(NC(=O)C(CC)Sc4nc5ccc([N+](=O)[O-])cc5s4)cc3s2)cc1 (configuration not stated) | -13 | 2 | 0 | 0
O=C1NC(=Nc2ccc(F)cc2)S/C1=C\c1ccccc1Cl | 1 | 3 | 0 | -2
COCCCN1C(=O)c2[nH]nc(-c3ccccc3O)c2C1c1cccc(Br)c1 (configuration not stated) | 10 | 35* | 0 | 0
O=C(O)CCN1C(=O)CSC1=S | 6 | 10 | 0 | 1
COc1ccccc1NC(=O)c1ccccc1C(F)(F)F | -5 | 1 | 0 | 1
CC(=O)c1c(C)[nH]c(C(=O)COC(=O)c2c(C)nn(-c3ccccc3)c2C)c1C | 22 | 49* | 0 | 3
O=C(O[C@@H]1Cc2c(O)cc(O)cc2O[C@@H]1c1ccc(O)c(O)c1)c1cc(O)c(O)c(O)c1 | 83* | 0 | 0 | 0
CN1CCN(C(c2ccncc2)c2ccc3cccnc3c2O)CC1 (configuration not stated) | 70* | 18 | 0 | 2
CCN(CC)c1ccc(NC(=O)CNCCN2CCOCC2)c(C)c1 | 61* | 2 | 0 | 2
SMILES | MITF inh | TEAD-YAP inh | FBW7 act | GPR151 activ
CN(C)CCN=Cc1c(O)n(-c2ccccc2Cl)c(=S)[nH]c1=O | 4 | 6 | 0 | 0
C#CCOc1cc(Br)c(/C=C2/NC(=O)NC2=O)cc1OCC | -6 | 32* | 0 | 0
CS(=O)(=O)Nc1cccc(-c2ccnc(Nc3cccc(S(N)(=O)=O)c3)n2)c1 | 7 | 91* | 0 | 4
CCOC(=O)c1[nH]c(C)c(C(=O)Nc2cccc(F)c2)c1C | 8 | 43* | 1 | 0
CCOc1ccc(N(CC(=O)NC2CC3CCC2C3)S(=O)(=O)c2ccc(SC)cc2)cc1 (configuration not stated) | -20 | 5 | 0 | 0
O=C1CCC/C(=N\NC(=O)c2cc(-c3ccncc3)nc3ccccc23)C1 | -5 | 26 | 0 | 2
O=C1C(c2ccnc3ccccc23)=C(O)c2ccccc21 | -12 | 53* | 0 | -2
C=CCN=C1NN=C(c2ccc3c(c2)OCCO3)CS1 | 7 | 51* | 0 | 0
CC(C)=C1C2C=CC1C1C(=O)N(c3ccc(Cl)c(Cl)c3)C(=O)C21 (configuration not stated) | 6 | 0 | 0 | 0
Oc1c(C(Nc2ccccc2)c2ccccn2)ccc2cccnc12 (configuration not stated) | 94* | 18 | -2 | -1
CCCCc1ccc(NC(=O)c2ccc(C)cc2)cc1 | 5 | -30 | 0 | 2
COC(=O)C(NC(=O)c1ccccc1)c1ccccc1 (configuration not stated) | 4 | 6 | 0 | -1
CCOC(=O)CSC1=C(C#N)C(c2ccco2)CC(=O)N1 (configuration not stated) | 1 | 55* | 0 | 0
O=C1NC(=S)S/C1=C\c1ccc(SCc2ccco2)o1 | 58* | 18 | -1 | -1
Cc1ccccc1OCc1nc2ccc(-c3cn[nH]c3C)cc2c(=O)[nH]1 | 6 | 48* | 0 | 0
c1ccc(-n2cnc3c(NCc4nc5ccccc5[nH]4)nc(Nc4cccnc4)nc32)cc1 | 9 | 73* | 0 | -3
Nc1sc2ccccc2[n+]1CC(=O)c1ccccc1 | 25 | 75* | 2.4* | -9
COc1ccc(CCNC(=O)c2cccc(Nc3ccnn3C)n2)cc1 | 7 | -3 | 0 | -1
O=C(COc1ccc(S(=O)(=O)N2CCOCC2)cc1)NCc1cccnc1 | 0 | 0 | 0 | 0
O=C1C=C(Nc2ccc(Cl)cc2Cl)CC(c2ccco2)C1 (configuration not stated) | 39 | 39* | 0 | -1
Cc1ccc(-c2nnn(CC(=O)Nc3ccc(F)c(Cl)c3)n2)c(-n2cnnn2)c1 | 20 | 8 | 0 | 0
c1ccc(COc2ccccc2OCCCCNCCN2CCOCC2)cc1 | -10 | -10 | 0 | 0
O=C1C(=O)N(CCN2CCOCC2)C(c2ccc(Cl)cc2)/C1=C(\O)c1ccccc1 (configuration not stated) | -17 | 13 | 0 | 1
CCOC(=O)c1[nH]c(C)c(C(=O)Nc2cc(F)ccc2F)c1C | 15 | 42* | 0 | 0
Cc1ccc(Cc2cnc(NC(=O)/C=C/c3ccco3)s2)cc1 | 5 | 58* | 0 | 2
SMILES | MITF inh | TEAD-YAP inh | FBW7 act | GPR151 activ
Cc1ccc(S(=O)(=O)Nn2c(SCC(=O)c3ccc(Cl)cc3)nc3ccccc3c2=O)cc1 | 2 | -1 | 0 | 0
COc1cccc(OC)c1C(=O)N(C1CC1)C1CCN(Cc2ccccc2)CC1 | -1 | 0 | 0 | 0
O=C1CCCC2=C1C(c1cccc(O)c1)NC(=S)N2 (configuration not stated) | -22 | 65* | 0 | 1
CCn1c(O)c(C=Nc2ccccc2Cl)sc1=S | -3 | 32* | 0 | 0
CN(C)c1ccc(C2N(O)C3CCCCC3N2O)cc1 (configuration not stated) | -2 | 34* | 0 | -1
CCOC(=O)c1c(N)sc(-c2ccccc2)c1Cc1ccccc1 | -7 | -1 | 0 | 1
C=CCN(c1ccccc1)S(=O)(=O)c1ccc(F)c(C(=O)NCC(OC)OC)c1 | 8 | 3 | 0 | 1
CC1(c2ccc(Cl)cc2)NC(=O)N(Cn2nnc3ccccc3c2=O)C1=O (configuration not stated) | 4 | 13 | 0 | 1
